# Test results taken from the supplement of paper PMC10849652.
# About 7,900 targets were measured; listed, in parts, are those with a hit and a random draw of the rest. About 0.6% of all pairs of compound and target were hits. Unmarked numbers belong to inactive results.
# How the values were obtained:
# Test in all cases: log2 fold change, soluble protein after heating vs DMSO (PISA); higher = thermal stabilisation; K562 cells, 10 uM, 30 min; active = over 0.2 and 3.5 SD of the protein, either way, in both replicates (recomputed)
# [1] = compound: C1COCCN1CCN2C3=CC=CC=C3N=C2NC(=O)C4=CC(=CC=C4)[N+](=O)[O-] [IRAK-1-4 Inhibitor I]
# In short: (§1)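 K562 cells at 2×10^6 cells/mL were treated with 10 μM compound for 30 min. Aliquots were heated for 3 min across 48°C-58°C, pooled, and extracted in PBS with 0.5% NP-40 at 4°C; soluble protein was the supernatant after 21,000xg for 90 min. Soluble protein was quantified by TMTpro 16plex LC-MS/MS with channel sums equalised, and reported as log2 fold change in thermal stability against DMSO controls, with values from duplicates.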
# [2] = compound: C=CC(=O)N1CCC[C@@H](n2nc(-c3ccc(Oc4ccccc4)cc3)c3c(N)ncnc32)C1 [ibrutinib]
# In short: as §1
# [3] = compound: CC(=O)c1cnc2ccc(-c3cc(Cl)c(O)c(Cl)c3)nc2c1N[C@H]1CC[C@H](CN(C)C)CC1
# In short: as §1
# [4] = compound: CC(C)(C)Cn1c(N)nc2ccc(-c3[nH]c(C(C)(C)C)nc3-c3ccc(F)cc3)nc21 [ralimetinib]
# In short: as §1
# [5] = compound: CC(C)(O)CC(=O)NCCn1ccc2ncnc(Nc3ccc(Oc4cccc(C(F)(F)F)c4)c(Cl)c3)c21
# In short: as §1
# [6] = compound: CC(C)C1=C2N=C(C=C(N2N=C1)NCC3=CC=CC=C3)NCCCCCCN
# In short: as §1
# [7] = compound: CC(C)C[C@@H](C=O)NC(=O)[C@H](CC(C)C)NC(=O)[C@H](CC(C)C)NC(=O)OCc1ccccc1
# In short: as §1
# [8] = compound: CC(C)N(C[C@H]1O[C@@H](n2cnc3c(N)ncnc32)[C@H](O)[C@@H]1O)[C@H]1C[C@@H](CCc2nc3cc(C(C)(C)C)ccc3[nH]2)C1 [pinometostat]
# In short: as §1
# [9] = compound: CC1=C(C(CC(=O)N1)C2=CC=C(C=C2)C(F)(F)F)C(=O)NC3=C(C=C4C(=C3)C=NN4)F
# In short: as §1
# [10] = compound: CC1=C(C2=C(C=C1)C(=O)C3=CC=CC=C3N2CCCN)C
# In short: as §1
# UniProt Q9Y2X3, sequence (Q9Y2X3 whole entry, looked up): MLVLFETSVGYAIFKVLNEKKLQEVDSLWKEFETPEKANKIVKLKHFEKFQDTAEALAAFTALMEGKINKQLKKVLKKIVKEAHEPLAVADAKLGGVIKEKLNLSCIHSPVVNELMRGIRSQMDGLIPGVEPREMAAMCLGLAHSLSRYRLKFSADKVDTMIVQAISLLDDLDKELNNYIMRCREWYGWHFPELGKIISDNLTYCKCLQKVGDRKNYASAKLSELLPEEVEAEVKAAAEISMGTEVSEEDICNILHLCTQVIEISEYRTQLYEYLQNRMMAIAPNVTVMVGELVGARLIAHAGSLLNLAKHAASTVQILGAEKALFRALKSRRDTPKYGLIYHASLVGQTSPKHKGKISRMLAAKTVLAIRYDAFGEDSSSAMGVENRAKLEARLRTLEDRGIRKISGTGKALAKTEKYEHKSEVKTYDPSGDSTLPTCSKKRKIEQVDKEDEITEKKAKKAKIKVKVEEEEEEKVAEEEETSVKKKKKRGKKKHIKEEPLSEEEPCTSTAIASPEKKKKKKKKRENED
# UniProt Q9NXX6, sequence (Q9NXX6 whole entry, looked up): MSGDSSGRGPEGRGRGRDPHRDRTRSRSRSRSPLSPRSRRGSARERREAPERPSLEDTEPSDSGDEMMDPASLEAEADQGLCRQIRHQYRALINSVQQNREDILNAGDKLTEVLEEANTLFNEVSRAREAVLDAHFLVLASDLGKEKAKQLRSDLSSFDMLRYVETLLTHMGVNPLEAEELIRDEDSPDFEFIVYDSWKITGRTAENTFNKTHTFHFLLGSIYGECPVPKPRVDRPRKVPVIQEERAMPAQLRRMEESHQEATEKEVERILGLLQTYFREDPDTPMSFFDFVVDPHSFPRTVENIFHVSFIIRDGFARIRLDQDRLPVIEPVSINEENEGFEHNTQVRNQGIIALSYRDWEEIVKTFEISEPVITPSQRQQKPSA
# UniProt Q5TFE4, sequence (Q5TFE4 whole entry, looked up): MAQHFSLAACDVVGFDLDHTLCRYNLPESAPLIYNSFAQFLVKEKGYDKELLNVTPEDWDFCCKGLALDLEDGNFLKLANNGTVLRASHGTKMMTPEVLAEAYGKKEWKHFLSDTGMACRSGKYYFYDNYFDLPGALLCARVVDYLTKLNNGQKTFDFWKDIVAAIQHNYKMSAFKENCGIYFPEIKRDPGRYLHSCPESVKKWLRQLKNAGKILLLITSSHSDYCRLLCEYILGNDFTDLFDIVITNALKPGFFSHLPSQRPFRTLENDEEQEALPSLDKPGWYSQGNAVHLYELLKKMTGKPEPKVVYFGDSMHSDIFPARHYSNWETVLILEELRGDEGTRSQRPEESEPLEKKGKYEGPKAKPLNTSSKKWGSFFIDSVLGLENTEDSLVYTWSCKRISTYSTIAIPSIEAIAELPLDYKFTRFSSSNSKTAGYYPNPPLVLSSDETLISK
# UniProt Q9H1E3, sequence (Q9H1E3 whole entry, looked up): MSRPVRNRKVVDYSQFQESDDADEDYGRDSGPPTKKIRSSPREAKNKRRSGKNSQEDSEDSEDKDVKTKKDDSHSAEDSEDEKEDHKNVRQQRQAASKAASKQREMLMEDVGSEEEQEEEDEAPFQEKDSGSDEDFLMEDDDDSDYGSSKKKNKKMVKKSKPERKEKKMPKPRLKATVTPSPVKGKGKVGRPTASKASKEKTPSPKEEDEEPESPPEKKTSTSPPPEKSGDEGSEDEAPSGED
# UniProt Q12769, sequence (Q12769 whole entry, looked up): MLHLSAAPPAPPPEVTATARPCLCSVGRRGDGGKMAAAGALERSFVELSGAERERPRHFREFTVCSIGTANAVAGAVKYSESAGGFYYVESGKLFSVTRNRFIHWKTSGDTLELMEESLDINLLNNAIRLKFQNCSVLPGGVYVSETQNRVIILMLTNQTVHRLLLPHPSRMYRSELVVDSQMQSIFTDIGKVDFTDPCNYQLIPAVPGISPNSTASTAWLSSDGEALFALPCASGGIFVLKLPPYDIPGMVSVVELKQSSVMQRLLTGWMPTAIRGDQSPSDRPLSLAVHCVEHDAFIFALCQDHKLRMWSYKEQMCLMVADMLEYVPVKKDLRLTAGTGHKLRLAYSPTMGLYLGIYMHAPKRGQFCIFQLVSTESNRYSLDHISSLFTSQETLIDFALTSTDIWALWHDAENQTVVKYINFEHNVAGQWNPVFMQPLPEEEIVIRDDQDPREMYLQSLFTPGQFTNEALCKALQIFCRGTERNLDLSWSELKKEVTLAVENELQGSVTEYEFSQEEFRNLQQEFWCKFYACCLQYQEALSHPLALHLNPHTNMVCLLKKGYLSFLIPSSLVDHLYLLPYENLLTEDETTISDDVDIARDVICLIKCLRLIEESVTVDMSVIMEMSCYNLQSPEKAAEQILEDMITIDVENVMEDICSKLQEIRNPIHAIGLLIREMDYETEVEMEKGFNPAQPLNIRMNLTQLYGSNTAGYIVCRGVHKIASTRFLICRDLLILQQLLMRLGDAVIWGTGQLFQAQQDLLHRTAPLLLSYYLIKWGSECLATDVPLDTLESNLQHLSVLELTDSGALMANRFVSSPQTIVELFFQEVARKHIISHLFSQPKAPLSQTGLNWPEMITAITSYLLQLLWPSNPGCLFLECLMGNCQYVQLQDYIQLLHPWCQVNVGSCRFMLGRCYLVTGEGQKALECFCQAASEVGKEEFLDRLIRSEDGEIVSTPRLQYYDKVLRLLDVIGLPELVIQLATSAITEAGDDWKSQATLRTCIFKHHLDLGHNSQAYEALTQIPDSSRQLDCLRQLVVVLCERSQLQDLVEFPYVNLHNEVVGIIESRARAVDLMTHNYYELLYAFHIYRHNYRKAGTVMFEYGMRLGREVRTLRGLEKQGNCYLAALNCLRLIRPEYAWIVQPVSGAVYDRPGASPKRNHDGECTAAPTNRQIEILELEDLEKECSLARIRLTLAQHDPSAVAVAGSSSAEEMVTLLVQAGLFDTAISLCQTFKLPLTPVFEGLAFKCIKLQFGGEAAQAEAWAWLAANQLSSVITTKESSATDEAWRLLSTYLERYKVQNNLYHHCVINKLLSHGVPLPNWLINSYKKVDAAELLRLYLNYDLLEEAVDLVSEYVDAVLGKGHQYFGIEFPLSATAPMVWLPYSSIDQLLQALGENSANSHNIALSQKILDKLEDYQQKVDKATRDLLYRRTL
# UniProt Q16795, sequence (Q16795 whole entry, looked up): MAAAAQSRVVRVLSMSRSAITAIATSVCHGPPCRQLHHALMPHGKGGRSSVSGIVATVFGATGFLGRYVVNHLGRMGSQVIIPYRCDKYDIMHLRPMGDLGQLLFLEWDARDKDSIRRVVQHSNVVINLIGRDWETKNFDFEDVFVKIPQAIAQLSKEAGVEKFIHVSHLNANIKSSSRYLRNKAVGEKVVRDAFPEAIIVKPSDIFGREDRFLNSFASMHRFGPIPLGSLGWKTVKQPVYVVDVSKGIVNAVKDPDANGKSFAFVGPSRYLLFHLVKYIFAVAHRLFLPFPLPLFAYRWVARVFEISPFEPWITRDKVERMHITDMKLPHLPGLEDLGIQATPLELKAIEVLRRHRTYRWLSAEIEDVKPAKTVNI
# UniProt Q13153, sequence (Q13153 whole entry, looked up): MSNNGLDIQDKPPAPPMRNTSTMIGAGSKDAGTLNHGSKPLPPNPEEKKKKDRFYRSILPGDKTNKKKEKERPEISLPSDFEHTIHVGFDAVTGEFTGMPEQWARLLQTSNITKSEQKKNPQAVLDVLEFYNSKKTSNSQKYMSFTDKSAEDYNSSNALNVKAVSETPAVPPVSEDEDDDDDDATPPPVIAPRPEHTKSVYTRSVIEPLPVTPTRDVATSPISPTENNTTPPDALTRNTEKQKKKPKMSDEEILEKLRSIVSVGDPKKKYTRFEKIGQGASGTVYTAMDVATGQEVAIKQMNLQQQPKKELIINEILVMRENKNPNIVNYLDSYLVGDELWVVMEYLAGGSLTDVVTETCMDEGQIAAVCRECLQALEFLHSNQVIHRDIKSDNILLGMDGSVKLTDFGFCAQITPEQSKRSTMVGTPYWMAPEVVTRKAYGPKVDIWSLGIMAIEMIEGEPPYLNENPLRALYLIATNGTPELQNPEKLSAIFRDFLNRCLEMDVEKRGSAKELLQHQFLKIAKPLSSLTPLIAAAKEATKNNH
# UniProt Q8WVJ2, sequence (Q8WVJ2 whole entry, looked up): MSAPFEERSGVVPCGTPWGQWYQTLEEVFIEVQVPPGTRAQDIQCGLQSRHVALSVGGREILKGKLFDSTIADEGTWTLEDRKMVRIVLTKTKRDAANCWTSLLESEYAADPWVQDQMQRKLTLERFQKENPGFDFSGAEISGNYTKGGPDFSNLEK
# UniProt Q00013, sequence (Q00013 whole entry, looked up): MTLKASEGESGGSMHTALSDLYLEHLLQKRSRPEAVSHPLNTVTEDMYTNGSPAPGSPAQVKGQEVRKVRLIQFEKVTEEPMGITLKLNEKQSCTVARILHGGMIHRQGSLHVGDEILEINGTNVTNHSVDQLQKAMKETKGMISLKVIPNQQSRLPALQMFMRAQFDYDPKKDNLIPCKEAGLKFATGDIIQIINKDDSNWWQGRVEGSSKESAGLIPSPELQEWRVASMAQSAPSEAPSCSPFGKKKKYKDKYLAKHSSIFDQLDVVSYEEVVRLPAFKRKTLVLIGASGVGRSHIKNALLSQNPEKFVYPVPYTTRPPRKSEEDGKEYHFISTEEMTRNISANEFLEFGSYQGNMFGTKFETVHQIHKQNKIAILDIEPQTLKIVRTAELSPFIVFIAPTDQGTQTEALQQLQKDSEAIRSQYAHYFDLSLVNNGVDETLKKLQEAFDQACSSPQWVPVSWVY
# UniProt O43809, sequence (O43809 whole entry, looked up): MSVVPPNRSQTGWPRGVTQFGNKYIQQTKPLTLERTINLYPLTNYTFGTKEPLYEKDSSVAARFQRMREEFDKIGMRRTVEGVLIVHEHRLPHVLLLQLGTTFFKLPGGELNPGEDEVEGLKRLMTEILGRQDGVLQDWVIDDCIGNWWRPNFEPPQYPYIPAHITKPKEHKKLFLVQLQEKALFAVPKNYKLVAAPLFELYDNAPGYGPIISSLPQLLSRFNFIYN
# UniProt Q9UI09, sequence (Q9UI09 whole entry, looked up): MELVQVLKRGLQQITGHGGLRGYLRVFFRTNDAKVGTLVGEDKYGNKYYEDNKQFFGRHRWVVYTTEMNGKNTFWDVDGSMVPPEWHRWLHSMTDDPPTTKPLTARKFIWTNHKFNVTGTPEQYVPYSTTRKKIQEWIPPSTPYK
Target,log2 fold change [1],log2 fold change [2],log2 fold change [3],log2 fold change [4],log2 fold change [5],log2 fold change [6],log2 fold change [7],log2 fold change [8],log2 fold change [9],log2 fold change [10]
MSH2 (UniProt P43246),-0.024,-0.066,0.018,-0.031,-0.041,-0.019,0.023,-0.023,-0.015,0.357 (active)
MYO19 (UniProt Q96H55),0.014,-0.11,0.168,0.115,0.079,-0.06,0.176,0.014,-0.198,–
NCL (UniProt P19338),-0.144,0.034,0.118,0.166,0.119,0.07,0.121,0.4,0.039,-0.891 (active)
MSTO1 (UniProt Q9BUK6),0.012,0.009,-0.003,-0.028,-0.162,-0.105,-0.003,-0.002,-0.027,0.043
NUP160 (UniProt Q12769),-0.03,-0.041,-0.13,-0.002,-0.032,-0.137,-0.01,0.058,0.001,-0.012
NISCH (UniProt Q9Y2I1),0.053,0,-0.037,0.02,0.007,-0.429,0.028,0.047,0.018,0.004
NDUFS4 (UniProt O43181),0.076,0.029,0.062,0.015,0.022,0.007,0.274 (active),0.013,0.046,-0.193
NUDT21 (UniProt O43809),-0.057,0.014,-0.33 (active),-0.022,0.077,0.066,0.034,-0.022,-0.005,0.246 (active)
NT5DC1 (UniProt Q5TFE4),0.049,0.021,-0.039,-0.054,-0.019,0.02,-0.011,-0.024,-0.001,-0.022
MXRA7 (UniProt P84157),0.098,0.048,-0.064,-0.012,0.116,0.075,-0.083,-0.049,-0.011,-0.045
NOP2 isoform 4 (UniProt P46087),-0.111,-0.278,0.308,0.205,0.163,0.241,0.194,0.325,-0.062,-0.474
MYH11 isoform 2 (UniProt P35749),0.035,-0.013,0.028,-0.016,-0.107,0.056,-0.002,-0.042,0.027,-0.024
NSMCE2 (UniProt Q96MF7),-0.023,-0.171,-0.107,0.176,0.051,0.122,-0.083,-0.001,-0.056,-0.122
NOP58 (UniProt Q9Y2X3),-0.06,0.039,-0.117,-0.008,0.06,0.052,0.117,0.128,-0.035,-0.029
NDUFAF6 (UniProt Q330K2),0.129,-0.044,-0.107,0.039,-0.214,-0.235,0.083,-0.132,0.091,-0.109
NSMCE4A (UniProt Q9NXX6),0.077,-0.116,-0.059,0.051,0.003,0.252,0.008,0,-0.052,-0.124
NDUFA12 (UniProt Q9UI09),0.05,-0.078,-0.04,-0.043,-0.128,-0.31 (active),0.021,-0.06,-0.012,0.122
MRPS18B (UniProt Q9Y676),-0.026,0.103,-0.096,-0.022,-0.025,-0.043,0.137,-0.005,0.056,-0.068
NDUFA9 (UniProt Q16795),0.003,-0.036,-0.037,-0.011,-0.211,-0.101,0,-0.006,-0.01,0.086
NUCKS1 (UniProt Q9H1E3),0.094,-0.018,0.208,-0.054,0.018,0.138,-0.029,-0.061,0.021,-0.454 (active)
NMNAT1 (UniProt Q9HAN9),-0.007,0.073,0.05,0.18,0.13,0.093,0.168,0.429,0.051,-0.674 (active)
MPP1 (UniProt Q00013),-0.073,-0.047,-0.071,0.075,-0.087,-0.147,0.023,0.011,-0.023,0.029
MPHOSPH10 (UniProt O00566),-0.215,-0.022,-0.064,0.144,0.089,-0.071,0.053,0.113,0.021,-0.56
PAK1 isoform 2 (UniProt Q13153),0.018,0.048,0.158,-0.066,-0.025,0,-0.046,-0.038,0.192,0.051
NR2C2 isoform 2 (UniProt P49116),0.004,0.022,-0.062,-0.064,-0.048,-0.004,0.058,0.014,0.045,-0.215
MRPS35 (UniProt P82673),-0.035,0.004,-0.082,-0.035,-0.047,-0.024,0.083,0.078,0.006,-0.186
MRPS21 (UniProt P82921),-0.143,0.029,0.172,-0.038,-0.069,0.063,0.063,0.052,-0.091,-0.207
NUDCD2 (UniProt Q8WVJ2),-0.032,-0.035,-0.027,0.033,-0.045,-0.248,-0.012,0.066,-0.023,-0.064
MRPS17 (UniProt Q9Y2R5),-0.192,0.06,-0.029,0.032,-0.054,0.014,0.025,-0.027,-0.049,-0.2
MMS19 isoform 8 (UniProt Q96T76),-0.141,-0.029,-0.028,0.078,-0.082,-0.216,0.006,0.084,-0.018,0.011
